Records with an inconclusive call do not appear. Calls of active or inactive are those of the source. Calls come from the whole dose curve; as a rule, active = well fitted cell-killing curve with a large enough effect in the repeat runs (not every such curve was filed as active); inconclusive = weak or mixed curves, or effect the other way; inactive = no such curve, though single readings can be large or run the other way.
Assay: qHTS assay to identify small molecule antagonists of the farnesoid-X-receptor (FXR) signaling pathway - cell viability counter screen (AID 743221); note: nearly all actives have a fitted effect of over 50% in size
Conditions: FXR-bla HEK293T viability, CellTiter-Glo luminescence, 16 h; series mostly up to 62.6 µM
Description: National Center for Advancing Translational Sciences [NCATS]
NIH Chemical Genomics Center [NCGC]
U.S. Environmental Protection Agency [EPA]
National Institutes of Environmental Health Sciences [NIEHS]
National Toxicology Program [NTP]
U.S. Food and Drug Administration [FDA]
The farnesoid-X-receptor (FXR), a nuclear hormone receptor, is highly expressed in liver, intestine, kidney and adrenal cortex. Natural ligands of FXR are the bile acids (Cholic acid, Chenodeoxy cholic acid etc). FXR is an important regulator of diverse metabolic pathways, including the bile acid homeostasis, lipid and glucose metabolisms. FXR regulates the expression of target genes by binding either as a monomer or as a heterodimer with the retinoid X receptor (RXR). Numerous studies have reported that FXR exerts protective function during cholestasis, diabetes, liver regeneration, and cancer. To identify compounds that inhibit FXR signaling, GeneBLAzer FXR-UAS-bla HEK 293T cell line (Invitrogen, Carlsbad, CA) containing a beta-lactamase reporter gene under the control of a UAS response element was used to screen the Tox21 10K compound library. The cytotoxicity of the Tox21 compound library against the FXR-bla cell line was tested in parallel by measuring the cell viability using CellTiter-Glo assay in the same wells.
Tox21 Assay Protocol Summary:
FXR-bla cells were dispensed at 5000 cells/5uL/well in 1536-well black wall/clear bottom plates using a Multidrop Combi (Thermo Fisher Scientific, Waltham, MA) dispenser. After the assay plates were incubated at 37 C and 5% CO2 for 5 h, 23 nL of compounds dissolved in DMSO, positive controls or DMSO only was transferred to the assay plate by a Pintool station (Kalypsys, San Diego, CA), followed by addition of 1 uL Chenodeoxycholic acid (50 uM, final concentration in the wells). The assay plates were incubated at 37C for 16 h. After 1 uL of LiveBLAzerTM B/G FRET substrate was added using a Bioraptr Flying Reagent Dispenser (FRD) workstation (Beckman Coulter, Indianapolis, IN), the plates were incubated at room temperature for 2 h, and fluorescence intensity was measured by an Envision plate reader (PerkinElmer, Shelton, CT). For cell viability readout that measures cytotoxicity, 4uL/well of CellTiter-Glo reagent was added into the assay plates using a Bioraptr FRD. After 30 min incubation at room temperature, the luminescence intensity in the plates was measured using a ViewLux plate reader (PerkinElmer).

| Structure (SMILES) | outcome |
| --- | --- |
| CC(CCc1ccccc1)NC(C)C(O)c1ccc(O)cc1 (stereo not given) | inactive |
| O=C(NCO)NCO | inactive |
| C[N+](=O)[O-] | inactive |
| CCOP(=S)(OCC)Oc1nc(Cl)n(C(C)C)n1 | inactive |
| CCCCc1ccc(O)cc1 | inactive |
| O=C(Nc1ccccc1)c1ccccc1I | inactive |
| NC(=O)c1cc([N+](=O)[O-])cc([N+](=O)[O-])c1 | inactive |
| OC(Cn1cncn1)(c1ccc(F)cc1)c1ccccc1F (stereo not given) | inactive |
| C=CC1CC=CCC1 (stereo not given) | inactive |
| Clc1ccccc1N1CCNCC1 | inactive |
| Nc1c(Br)cc([N+](=O)[O-])cc1[N+](=O)[O-] | inactive |
| CCOP(=S)(OCC)SCSP(=S)(OCC)OCC | inactive |
| CCOP(=S)(OCC)Oc1cc(-c2ccccc2)on1 | inactive |
| CCCCCCBr | inactive |
| CCCCC(=O)Cl | inactive |
| CCOC(=O)CP(=O)(OCC)OCC | inactive |
| Cc1ncc(CNC(=O)N(CCCl)N=O)c(N)n1 | inactive |
| O=C1CN2CCOC2(c2ccccc2Cl)c2cc(Cl)ccc2N1 (stereo not given) | inactive |
| [Cl][Sn]([Cl])([Cl])[Cl] | inactive |
| O=C1OC(=O)C2C1C1(Cl)C(Cl)=C(Cl)C2(Cl)C1(Cl)Cl (stereo not given) | inactive |

| Structure (SMILES) | outcome |
| --- | --- |
| Cc1cc(C)nc(Nc2ccccc2)n1 | inactive |
| CC(C)CC(N(C)C)C1(c2ccc(Cl)cc2)CCC1 (stereo not given) | inactive |
| O=C1c2ccccc2C(=O)c2ccccc21 | inactive |
| CCN(CC)CCOC(=O)C(C)(c1ccccc1)c1ccccc1 | inactive |
| COC(=O)c1c(C(F)F)nc(C(F)(F)F)c(C2=NCCS2)c1CC(C)C | inactive |
| CC1(C)CON(Cc2ccccc2Cl)C1=O | inactive |
| CC(C)CC#N | inactive |
| O=[N+]([O-])c1ccc2c3c(cccc13)CC2 | inactive |
| CCCSP(=S)(OCC)Oc1ccc(Cl)cc1Cl (stereo not given) | inactive |
| ClC(Cl)C(Cl)Cl | inactive |
| C=C(C)[C@@H]1CC=C(C=O)CC1 | inactive |
| C=C(C)CN(CC)c1c([N+](=O)[O-])cc(C(F)(F)F)cc1[N+](=O)[O-] | inactive |
| COc1ncc(F)c2nc(S(=O)(=O)Nc3c(F)cccc3F)nn12 | inactive |
| CCOC(=O)C1(c2ccccc2)CCN(CCc2ccc(N)cc2)CC1 | inactive |
| COC(=O)c1ccccc1S(=O)(=O)NC(=O)Nc1nc(C)cc(C)n1 | inactive |
| CC(=O)CCc1ccc2c(c1)OCO2 | inactive |
| COC(=O)C1=CCCN(C)C1 | inactive |
| Nc1cnn(-c2ccccc2)c(=O)c1Cl | inactive |
| O=C(N[C@H]1CN2CCC1CC2)c1cc2ccoc2cn1 | inactive |
| CCC/C(=N\OCC)C1=C(O)CC(CC(C)SCC)CC1=O (stereo not given) | inactive |
